RORg inh – ROR gamma (mouse) transcription inhibition; P51450; Drosophila S2 Gal4-RORgamma UAS-luciferase reporter, 20 h; Potency, µM (doses to about 53.6 µM), usual class: inhibitors; actives 5.4% (n = 310,000); AID 2551; also: nearly all actives have a fitted effect of over 60% in size
Target sequence (P51450 whole entry, looked up, the tested form may be a part): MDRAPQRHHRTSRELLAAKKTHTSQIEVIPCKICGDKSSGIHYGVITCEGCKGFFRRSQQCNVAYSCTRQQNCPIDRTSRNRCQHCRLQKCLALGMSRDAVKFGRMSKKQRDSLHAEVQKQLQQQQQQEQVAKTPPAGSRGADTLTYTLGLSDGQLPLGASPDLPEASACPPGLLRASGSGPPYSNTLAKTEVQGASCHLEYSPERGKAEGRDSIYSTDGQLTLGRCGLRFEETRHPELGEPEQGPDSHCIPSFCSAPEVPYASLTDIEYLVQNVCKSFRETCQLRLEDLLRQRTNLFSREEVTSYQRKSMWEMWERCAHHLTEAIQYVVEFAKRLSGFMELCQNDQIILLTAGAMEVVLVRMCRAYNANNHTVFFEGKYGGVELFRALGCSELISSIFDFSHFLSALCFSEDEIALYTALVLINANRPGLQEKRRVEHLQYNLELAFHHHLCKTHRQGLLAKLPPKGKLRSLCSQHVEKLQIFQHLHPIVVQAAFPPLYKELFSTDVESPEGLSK
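Schneider cells (Drosophila), stable Gal4 DBD–ROR gamma + UAS-luc; 1 hr cmpd preincubation; Cu2+ induction 700 uM final; 20 hr ambient; luminescence.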
p53 reactivator – restores transcriptional activity of mutant p53; AID 504706; H1299 p53-A138V BP100-luciferase reporter, luminescence, 24 h; Potency, µM (series often up to 92.2 µM), usual class: activators; actives 0.063% (n = 320,000); also: nearly all actives have a fitted effect of over 45% in size
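H1299 (p53-null), stable ts p53-A138V + BP100-Luc; 1000 cells/well, Opti-MEM/10% FBS; cpd 4 pt, 1:5; 24 h, 37 deg C, 5% CO2; detection reagent 10 min RT; luminescence.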
VP16 counter – Gal4-VP16 reporter inhibition counter-screen. Drosophila S2 Gal4-VP16 UAS-luciferase, luminescence, 20 h. actives 3.5% (n = 310,000). Potency, µM (titrated, usually from 53.6 µM), actives largely listed as inhibitors. AID 2546;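 also: Gal4-VP16 expression switched on by copper sulfate through the metallothionein promoter; nearly all actives have a fitted effect of over 50% in size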
Six1-Eya2 inh – Six1/Eya2 interaction inhibition | AlphaScreen GST-Six1/His-Eya2 binding, biochemical; active compounds read low | activity change, % (concentration not given with the values) | Q15475+O00167 | actives 0.56% (n = 360,000); in the data active = activity change below about -65%; inconclusive = mostly about -30% to -63%
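AlphaScreen luminescence read after one hour at 37 °C in darkness. Pin-transferred compounds met GST-Six1 and His-Eya2 protein (5X stock 250 nM/500 nM) plus glutathione donor and Ni-chelate acceptor beads (5X, 50 ug/mL).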
CtBP-E1A inh – blocks the CtBP interaction with E1A. AlphaScreen GST-E1A/His-CtBP binding, 1536-well; active compounds read low. activity change, % (concentration not given with the values). actives 0.49% (n = 340,000); in the data active = activity change below about -65%; inconclusive = mostly about -30% to -63%
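Homogeneous bead-based format: GST-tagged E1A captured on glutathione donor beads, His-tagged CtBP on nickel acceptor beads; compounds precede bead addition by 2 h at 37 °C.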
Of the large screens only hits and unclear results are named; the others gave an inactive call. Rows were chosen to be rich in hits. Some 5.4% of all compounds tested hit in one or more screens of this group. Unless noted, calls follow the shape of the dose curve; as a rule, active = well fitted curve in the direction sought with a large enough effect; inconclusive = small, poorly fitted or top-dose-only effect, or another doubt; inactive = no such curve, though single readings can be large; an effect the other way counts as inactive or inconclusive.

Cc1nnc(Sc2cc(NCCCO)c([N+](=O)[O-])c3nonc23)s1	RORg inh 3.5µM, VP16 counter 6.3µM, Six1-Eya2 inh inconclusive
C/C(CC(=O)Nc1cc(Cl)ccc1Cl)=N\NC(N)=S	RORg inh 5.6µM, VP16 counter 20µM
Cc1cc(/C=C2/SC(=S)N(c3ccc([N+](=O)[O-])cc3)C2=O)c(C)n1-c1cccnc1	RORg inh 3.2µM, VP16 counter 0.89µM
CCCCNC(=O)c1onc(CS(=O)(=O)c2ccccn2)c1C(=O)NCCCC	none (no result: RORg inh, VP16 counter, CtBP-E1A inh)
COc1cccc(-c2coc3cc4oc(=O)c(CCC(=O)O)c(C)c4cc23)c1	VP16 counter 12.6µM, Six1-Eya2 inh -77.4, CtBP-E1A inh -66.9
O=C(CCNS(=O)(=O)c1c(Cl)cccc1Cl)OCC(=O)c1ccccc1	none
Cn1nnc(NC(=S)NC(=O)Cc2ccccc2)n1	RORg inh 1.4µM, VP16 counter 11µM
CCC(=O)Nc1cccc(-c2ccc(N3CCN(C)CC3)nn2)c1	RORg inh 14.1µM, p53 reactivator inconclusive, VP16 counter inconclusive (no result: CtBP-E1A inh)
CC1CCC2C(=O)N(c3ccc(C(=O)Oc4cccc5cccnc45)cc3)C(=O)C2C1 (stereo unspecified)	RORg inh 6.3µM, VP16 counter 3.2µM, Six1-Eya2 inh inconclusive
O=C(CN1CCCCC1)NNc1nc(-c2ccccc2)c2cc(Br)ccc2n1	RORg inh 0.5µM, VP16 counter 1.6µM
O=C(Nc1nc(-c2ccccn2)cs1)c1ccc(Cl)s1	Six1-Eya2 inh inconclusive, CtBP-E1A inh inconclusive
CN1C(=O)/C(=C/c2cc(C(C)(C)C)c(O)c(C(C)(C)C)c2)NC1=S	RORg inh 7.1µM, VP16 counter inconclusive
CCOc1ccc(/C=N/Nc2ccccn2)cc1	RORg inh 11µM, p53 reactivator inconclusive, VP16 counter inconclusive (no result: CtBP-E1A inh)
O=CN1CCc2c([nH]c3ccccc23)C1c1cccc2cccnc12 (stereo unspecified)	none (no result: p53 reactivator, Six1-Eya2 inh, CtBP-E1A inh)
Cc1ccc2oc(/N=C(\N)NC(=O)C3CC3)nc2c1	RORg inh 7.1µM, VP16 counter inconclusive (no result: CtBP-E1A inh)
COc1ccc(C(NC(C)=O)c2ccc3cccnc3c2O)c(OC)c1 (stereo unspecified)	RORg inh inconclusive, p53 reactivator inconclusive, VP16 counter 4.5µM, Six1-Eya2 inh inconclusive, CtBP-E1A inh inconclusive
NS(=O)(=O)c1ccc(NC(=S)NC(=O)c2ccc(Br)o2)cc1	none (no result: CtBP-E1A inh)
CC(C)(C)c1ccc(-c2cc(-c3ccccc3O)[nH]n2)cc1	RORg inh inconclusive, VP16 counter 7.1µM
Cc1cccc(C)c1NC(=O)CNC(=O)C(C)N(C)CC(=O)Nc1ccc(F)cc1 (stereo unspecified)	none (no result: RORg inh, VP16 counter)
COc1ccc(/C=C/C(=O)N2CCN(c3ccccn3)CC2)c2ccccc12	none
Cc1ccc(OCCN2C(=O)NC3(CCc4ccccc4C3)C2=O)cc1 (stereo unspecified)	none
CCCCN(C=O)c1c(CC)nc2c(OCc3ccc(Cl)cc3Cl)cccn12	none (no result: RORg inh, p53 reactivator, VP16 counter)
COc1ccc(-c2cc(-c3ccccc3)nc(N)n2)c(O)c1	Six1-Eya2 inh -77 (no result: RORg inh, p53 reactivator, VP16 counter)
COc1ccc(Cn2c(=S)[nH]c3ccsc3c2=O)cc1	RORg inh 1.4µM, VP16 counter 2.2µM
CC1S/C(=N/N=C/c2cccc([N+](=O)[O-])c2)NC1=O (stereo unspecified)	none (no result: CtBP-E1A inh)
CCOC(=O)CNC(=O)Nc1nnc(-c2ccc(OCC)cc2)o1	RORg inh 3.2µM, VP16 counter 5.6µM, CtBP-E1A inh inconclusive
CCC(=O)NC(=S)Nc1cccc(Cl)c1N1CCCC1	RORg inh 1.1µM, VP16 counter inconclusive
O=C(Nc1ccc(NC(=O)c2ccco2)nc1)c1ccccn1	RORg inh inconclusive, p53 reactivator inconclusive, VP16 counter 1.8µM
CCn1c(C)nc2cc(S(=O)(=O)C(F)(F)F)ccc21	RORg inh inconclusive, VP16 counter inconclusive
C=CCn1c(Cc2c[nH]c3ccccc23)n[nH]c1=S	none
CC(C)C1COS(=O)(=O)NC1CC(=O)SC(C)(C)C (stereo unspecified)	none (no result: p53 reactivator)
NCCC[C@@H](CC(=O)N[C@@H]1CCNC[C@H]1C(=O)N[C@H](CC(=O)N[C@@H](CCC(=O)O)CC(=O)O)Cc1ccccc1)NC(=O)C[C@H](Cc1ccccc1)NC(=O)[C@@H]1CNCC[C@H]1N	none (no result: p53 reactivator, Six1-Eya2 inh, CtBP-E1A inh)
CCN(C[C@H]1N[C@@](CC)(C(=O)OC)[C@H]2C(=O)N(Cc3ccccc3)C(=O)[C@@H]12)S(=O)(=O)c1ccc(C(C)(C)C)cc1	none (no result: RORg inh, VP16 counter)
CCOc1ccccc1NC(=O)COC(=O)COc1c(Cl)cc(Cl)c2ccc(C)nc12	none (no result: RORg inh, p53 reactivator, VP16 counter)
COC(=O)Nc1sc2c(c1C(=O)NCc1ccco1)CCC2	RORg inh inconclusive
Cn1cnnc1Sc1ccc(C(=O)OCC(=O)Nc2cc(Cl)cc(Cl)c2)cc1[N+](=O)[O-]	none
C/C(CC(=O)Nc1cc(C)ccn1)=N\NC(=O)C(=O)NC(C)C	none
CC1(C)CC2(CC(c3ccccc3)Oc3cc(O)ccc32)NC(=O)N1 (stereo unspecified)	none (no result: Six1-Eya2 inh, CtBP-E1A inh)

Screening data: PubChem, National Center for Advancing Translational Sciences (NCATS)
